Source: PubChem (National Center for Advancing Translational Sciences (NCATS))
Glioma ERSR ind: induces the endoplasmic reticulum stress response in human glioma cells. Potency, µM, without a hit: at the top dose activation, usual class: activators. U87-MG GRP78 promoter luciferase reporter, 16 h. hit rate 0.02% among 420,000. AID 602332; active = well fitted activation curve with a large enough effect; note: potency is the fitted concentration of half-maximal effect; series mostly up to about 76 µM; % of control where 0% means no effect; nearly all actives have a fitted effect of over 35% in size
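ERSR induction read as luciferase luminescence (Bright-Glo, 10 min at room temperature) in stably transfected human U87-MG glioma cells exposed to compounds for 16 h, using GRP78 as sensor.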
D1 PAM: potentiators of human D1 dopamine receptor. AID 504651. HEK293 TREx D1 cells, calcium flux, dopamine EC20 potentiation. hit rate 0.036% among 360,000. P21728. potentiation, % at 10 µM; in the data active = potentiation above about 30%; note: 0% is about no effect
Target sequence (P21728 whole entry, looked up): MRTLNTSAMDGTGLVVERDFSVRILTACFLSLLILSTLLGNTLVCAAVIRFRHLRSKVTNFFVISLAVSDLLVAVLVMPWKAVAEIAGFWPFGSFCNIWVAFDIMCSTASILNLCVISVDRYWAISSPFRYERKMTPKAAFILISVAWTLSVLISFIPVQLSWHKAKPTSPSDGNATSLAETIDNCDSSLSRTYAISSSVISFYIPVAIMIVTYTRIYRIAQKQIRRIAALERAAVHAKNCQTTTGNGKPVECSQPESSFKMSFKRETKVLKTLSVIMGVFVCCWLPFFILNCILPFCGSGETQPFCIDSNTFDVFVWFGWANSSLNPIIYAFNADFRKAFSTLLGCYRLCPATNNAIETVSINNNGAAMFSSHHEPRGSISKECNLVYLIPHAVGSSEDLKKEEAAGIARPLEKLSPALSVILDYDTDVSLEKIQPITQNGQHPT
TRHR enhancer: TRH receptor (human) allosteric enhancement; hit rate 0.66% among 360,000; P34981; enhancement, % at 2 µM; AID 493056; TRHR cells, fluo-8 calcium fluorescence, EC20 TRH enhancement; in the data active = enhancement above about 30%; note: 0% is about no effect
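Enhancer read-out: after compound pinning and an initial kinetic agonist-mode read, an EC20 of TRH (10 nM final) was injected and fluo-8 calcium signal (Ex 480/Em 530) followed at 1 s/cycle for 100 cycles in TRHR-expressing cells.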
D1 ag: agonists of human D1 dopamine receptor; activation, % at 2 µM; P21728; hit rate 1% among 360,000; AID 504660; HEK293 T-REx D1 cells, calcium flux, agonist mode; note: 0% is about no effect
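Tetracycline-induced HEK293 TREx D1 cells, force-coupled to calcium signalling, were dye-loaded with a no-wash calcium kit. Compound was pin-added after a 10 s baseline. Fluorescence was read kinetically at 1 cycle/s for 180 s, with calcium rises flagged as agonism.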
D1 antag: blocks dopamine activation of the human D1 receptor; activity change, negative = inhibition, % at 10 µM; hit rate 3.2% among 360,000; HEK293 TREx D1 cells, calcium flux, dopamine EC80; active compounds read low; in the data active = activity change below about -30%; note: % is set by controls: 0 for no effect and ±100 for the full control effect
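Tetracycline-induced HEK293 T-REx cells with force-coupled D1 receptor were loaded with a no-wash calcium dye. Compound was added after a 10 s baseline and read kinetically for 180 s; EC80 dopamine was then added and calcium flux followed another 180 s.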
TRHR agonist: TRH receptor (human) agonism | hit rate 0.18% among 360,000 | TRHR cells, calcium flux fluo-8, FDSS agonist mode | P34981 | AID 493084 | activation, % at 2 µM; note: 0% is about no effect
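Fluo-8-loaded TRHR cells; 10 s baseline, compound added, kinetic Ca2+ fluorescence read 1/s, agonist mode.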
* hit, by the source's call; . = not tested or not shown. Rows were chosen to be rich in hits. Some 4% of all compounds tested hit in one or more screens of this group. Cut-off read from the data, not from the text of the source, unless noted: active = activation above about 30%; inactive = the rest.

SMILES | Glioma ERSR ind | D1 PAM | TRHR enhancer | D1 ag | D1 antag | TRHR agonist
CN(C)CCCN(C(=O)C1=COCCO1)c1nc2ccc(Br)cc2s1 | -4% | -3 | 4 | 68* | -41* | 1
O=C(N[C@@H]1c2ccccc2C2(CCN(C(=O)c3cc4ccccc4oc3=O)CC2)[C@H]1O)c1cccnc1 | -6% | . | . | . | . | .
COc1ccccc1NS(=O)(=O)c1ccc(NC(=O)c2ccncc2)cc1 | -3% | -5 | 38* | 14 | -23 | 1
CS(=O)(=O)NCCNc1ncc(C(F)(F)F)cc1Cl | 3% | 0 | -3 | 1 | -32* | 0
COc1ccc(S(=O)(=O)N2CCCCC2)cc1NC(=O)c1[nH]c(C)c(C(C)=O)c1C | -1% | . | . | . | . | .
COc1cccc(C(=O)NC(C)CCc2ccccc2)c1 (stereo unspecified) | 0% | -2 | 33* | 0 | -1 | -1
CCc1ccc2oc(C(=O)N3CCN(c4ccc(OC)cc4)CC3)cc(=O)c2c1 | -5% | -6 | -1 | 6 | -41* | -1
O=C(CCCc1ccccc1)Nc1cccc([N+](=O)[O-])c1 | 5% | -11 | -9 | 14 | -37* | 0
CC(=O)Nc1ccc(S(=O)(=O)N(C)CC(=O)OCC(=O)Nc2cccnc2Cl)cc1 | -1% | -1 | 3 | 4 | -12 | 0
COc1ccc(S(=O)(=O)NCCc2cn3ccsc3n2)cc1 | -2% | -4 | -3 | 1 | -45* | 0
O=C(CN1C(=O)c2cccc([N+](=O)[O-])c2C1=O)OCC(=O)N1CCCCC1 | 2% | -1 | 18 | 2 | 18 | 0
CCOc1ccc(NC(=O)NCCCN2CCN(c3ccc(F)cc3)CC2)cc1 | -2% | -4 | 3 | 14 | -36* | 0
CCOC(=O)c1cnc2c(C)cc(C)cc2c1Nc1ccccc1OCC | -4% | 1 | -4 | 1 | -18 | 0
CC(=O)N1CCN(c2ncnc3sc(-c4ccccc4)cc23)CC1 | 10% | -8 | 40* | 1 | -2 | 0
NS(=O)(=O)c1ccc(CCNC(=O)COC(=O)C2CCC2)cc1 | -2% | -2 | 33* | 0 | 5 | 0
Cc1ccc(-c2cn3nc(-c4ccccc4)c(-c4ccccc4)nc3n2)cc1 | -3% | 5 | 3 | 43* | 0 | 4
CCS(=O)(=O)N1CC(=O)N(c2ccc(C)c(C)c2)C(C)(C(=O)NC2CCCCC2)C1 (stereo unspecified) | -3% | 1 | 42* | -3 | -20 | 0
Cc1nnc(SCC(=O)Nc2ccccc2NC(=O)CSc2nnc(C)s2)s1 | -5% | -7 | 3 | 0 | -33* | 0
COc1ccc(C)cc1NC(=O)CSc1nnc2ccc(-c3cccnc3)nn12 | -4% | -4 | 4 | -2 | 6 | 0
COc1ccc(CCNC(=O)COc2ccc(N(C)S(=O)(=O)c3ccc(C)cc3)cc2)cc1 | -3% | 2 | -6 | 16 | -31* | 0
Nc1c(C(=O)NCCN2CCOCC2)c2nc3ccccc3nc2n1-c1cccc(F)c1 | -4% | -11 | -1 | 1 | -48* | 0
COc1cc(/C=N/NC(=O)C(=O)NCc2cccnc2)ccc1O | -1% | -3 | 4 | 2 | -3 | -1
COc1ccc(NC(=O)c2c(C)nn(-c3ccccc3)c2Cl)cc1 | 6% | -16 | -4 | 0 | -20 | -1
C=CCn1c(SC(C)C#N)nc2ccccc2c1=O (stereo unspecified) | -3% | . | . | . | . | .
Cn1c(CN2CCCC2)nc2cc(NS(=O)(=O)c3ccc(Cl)cc3)ccc21 | 2% | -6 | 6 | 47* | -14 | 2
SMILES | Glioma ERSR ind | D1 PAM | TRHR enhancer | D1 ag | D1 antag | TRHR agonist
Cc1ccc(N=c2ssnc2Cl)cc1 | 2% | -5 | 9 | 1 | 2 | 0
COP(=O)(OC)c1nc(-c2ccc([N+](=O)[O-])cc2)oc1N1CCCCC1 | -6% | -6 | 1 | 49* | -3 | 12
O=C(C[n+]1ccncc1)c1ccc(Br)cc1 | -4% | . | . | . | . | .
Cc1cc(C(=O)NCCc2ccc(S(N)(=O)=O)cc2)c(C)o1 | 0% | -6 | 8 | 3 | -31* | 0
Oc1ccc(Br)cc1/C=N/Nc1nc(N2CCCCC2)nc(N2CCOCC2)n1 | -3% | -3 | -1 | 3 | -3 | 2
CCn1cc(C(=O)N2CCN(c3cccc(C)c3C)CC2)c(=O)c2ccc(C)nc21 | -2% | -1 | 6 | -1 | 22 | -1
Cc1ccccc1CNCCCSc1nnnn1-c1ccccc1 | -2% | -1 | -2 | 36* | 4 | 0
COC(=O)C1CCN(Cc2ccc3c(c2)CN(C(=O)C(C)N2CCOCC2)CCO3)CC1 (stereo unspecified) | -4% | . | . | . | . | .
Cc1ccc(S(=O)(=O)Nc2cnc3ccccc3c2)cc1 | -3% | 3 | 7 | 9 | -3 | 1
Cc1ccccc1NC(=O)c1oc2c(c1C)-c1nn(Cc3cccc(Cl)c3)cc1CC2 | -2% | -3 | -4 | 0 | 12 | 0
CN(C)c1ccc(CCC2C=Cc3ccccc32)cc1 (stereo unspecified) | -2% | . | . | . | . | .
COc1ccc(Cn2c(=O)c3oc4ccccc4c3n(CC(=O)Nc3c(C)cccc3C)c2=O)cc1 | -3% | -3 | 5 | 1 | -1 | 0
Cc1cccc(C(=O)N2CCN(c3ccc([N+](=O)[O-])c(NCc4ccco4)c3)CC2)c1 | 1% | -10 | 12 | 3 | -67* | 0
O=C(Nc1cccc(F)c1)c1ccc(S(=O)(=O)N2CCCCC2)cc1 | 0% | -8 | 4 | 12 | -43* | 1
Cc1nn2c(=O)c3c4c(sc3nc2n1-c1ccccc1)COC(C)(C)C4 | -1% | 5 | 40* | 3 | 2 | -1
Cc1ccccc1C(=O)OCc1cc(=O)n2nc(-c3cccs3)sc2n1 | 0% | -2 | 1 | 3 | 1 | -1
Nc1ccc2oc(=O)ccc2c1I | -3% | . | . | . | . | .
O=C(O)CC12CC3CC(C1)CC(n1ncc(N4CCC5(CC4)OCCO5)c(Cl)c1=O)(C3)C2 | -6% | -4 | 2 | 4 | -15 | -1
Cc1ccc(C(=O)N(Cc2cc3cccc(C)c3nc2N2CCC(O)CC2)C2CC2)cc1 | -5% | . | . | . | . | .
O=C(CSCc1ccc(F)cc1)N1CCc2c([nH]c3ccccc23)C1c1ccccc1 (stereo unspecified) | -2% | 2 | -3 | 0 | 1 | 0
CCC(C(=O)OCC(=O)N1CCN(S(=O)(=O)c2ccc(C)cc2C)CC1)c1ccccc1 (stereo unspecified) | -5% | . | -5 | 49* | -3 | 1
